± gives the standard deviation of the averaged measurements.
system: DLD1; experiment: TCF/Wnt firefly luciferase reporter signal relative to plate median (fraction of plate median); higher = higher Wnt reporter signal; conditions: 5 µM; treatment time 24 h; reporter: 7TFP
Method in brief: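 Luminescence, normalised well by well to the plate median, is tabulated as a mean of independent replicates. There were two replicates, run on colorectal cancer lines stably transduced with lentiviral TCF/Wnt firefly luciferase reporters and dosed with library compounds at a final 5 µM for 24 h. Readouts were firefly luciferase or CellTiterGlo on parallel plates.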

SMILES	TCF/Wnt firefly luciferase reporter signal
CCOc1ccc2nc(S(N)(=O)=O)sc2c1	0.704 ± 0.088
C=CCCCCCCCCC(=O)O	1.01 ± 0.025
C[C@H](N)[C@H](O)c1cccc(O)c1	0.918 ± 0.074
CC(=O)O[C@H]1C[C@@]2(C)[C@H](c3ccoc3)OC(=O)[C@H]3O[C@]32[C@@]2(C)C1[C@]1(C)C(C[C@H]2OC(C)=O)C(C)(C)[C@H](OC(C)=O)C[C@@H]1OC(C)=O (stereo partly drawn) [11alpha-ACETOXYKHIVORIN]	1 ± 0.14
COc1cc(O)c2c(c1)C(=O)c1cc3c(c(OC)c1C2=O)[C@@H]1CCO[C@@H]1O3 [Aversin]	0.95 ± 0.059
C[C@H]1O[C@H](O[C@H]2[C@H](O)[C@@H](O)[C@@H](O[C@H]3[C@H](O)[C@@H](O)C(O)O[C@@H]3CO)O[C@@H]2CO)[C@H](O)[C@@H](O)[C@@H]1N[C@H]1C=C(CO)[C@@H](O)[C@H](O)[C@H]1O (stereo not given in full)	1.06
COC(=O)c1c(C)cc(OC)cc1O	0.885 ± 0.047
Nc1[nH]cnc2ncnc1-2	0.981 ± 0.012
CC(C(=O)O)c1ccc(C(=O)c2cccs2)cc1 (stereo not given)	0.996 ± 0.021
CCOc1ccc(C(=O)c2ccc(OC)c(O)c2O)cc1	0.966 ± 0.025
CN1C(=O)CC[C@H]1c1cccnc1	1.06 ± 0.057
CC1=C(/C=C/C(C)=C/C=C/C(C)=C/C=C/C=C(C)/C=C/C=C(C)/C=C/C(=O)[C@]2(C)C[C@@H](O)CC2(C)C)C(C)(C)C[C@H](O)C1	0.947 ± 0.058
C[C@@H]1NC(=O)[C@H](Cc2ccccc2)NC1=O [cyclo(alanylphenylalanyl)]	0.987 ± 0.12
CC(C(=O)O)c1cccc(C(=O)c2ccccc2)c1 (stereo not given)	0.9355 ± 0.0064
O=C(O)CN(CCN(CC(=O)O)CC(=O)O)CC(=O)O.[Na+].[Na+].[Na+]	1.02 ± 0.12
CN1CCCN=C1COC(=O)C(O)(c1ccccc1)C1CCCCC1 (stereo not given)	1.08 ± 0.042
Cc1ccc(S(=O)(=O)NC(=O)NN2CCCCCC2)cc1	0.881 ± 0.071
CC[C@H]1C(=O)OC[C@@H]1Cc1cncn1C	0.89 ± 0.15
Nc1ccc(C(=O)Oc2ccccc2)c(O)c1	1.08 ± 0.14
CC(=O)C1=C(CO)C(=O)c2cccc(O)c2C1=O [Bhimamycin E]	0.983 ± 0.14

SMILES	TCF/Wnt firefly luciferase reporter signal
O=C1NC(Cc2ccc(O)cc2)C(=O)N2CCCC12 (stereo not given) [Cyclo(tyrosylprolyl)]	0.768 ± 0.15
COc1cccc2c1C(=O)c1c(O)c3c(c(O)c1C2=O)C[C@@](O)(C(=O)CO)C[C@@H]3O[C@H]1C[C@H](N)[C@@H](O)[C@H](C)O1	1.16 ± 0.014
CCCCCc1c2c(cc(O)c1C(=O)O)OC(=O)c1c(cc(OC)cc1C(=O)CCCC)O2	0.963 ± 0.034
CC1CCC2(OC1)OC1CC3C4CCC5C[C@@H](O)CCC5(C)C4=CCC3(C)C1[C@@H]2C (stereo partly drawn) [3beta-HYDROXYISOALLOSPIROST-9(11)-ENE]	1.02 ± 0.11
COc1ccc2c(c1)OCC(Cc1ccc(OC)c(OC)c1)C2=O (stereo not given)	0.997 ± 0.15
CC(C)=CCc1c2c(c3occ(-c4ccc(O)c(O)c4)c(=O)c3c1O)C=CC(C)(C)O2	0.996 ± 0.077
CC(=O)Oc1cc(C)c2c(c1C(OC(C)=O)OC(C)=O)Oc1c(c(C)c(OC(C)=O)c3c1C(OC(C)=O)OC3=O)OC2=O (stereo not given)	0.993 ± 0.081
COc1cc([C@@H]2c3cc4c(cc3[C@@H](O[C@@H]3O[C@@H]5CO[C@@H](c6cccs6)O[C@H]5[C@H](O)[C@H]3O)[C@H]3COC(=O)[C@H]23)OCO4)cc(OC)c1O	0.738 ± 0.032
CC[n+]1c(-c2ccccc2)c2cc(N)ccc2c2ccc(N)cc21	0.96 ± 0.085
C=CCCCCCCCCCCCC(O)CC(O)COC(C)=O (stereo not given)	0.866 ± 0.1
CN(C)CCC(c1ccc(Br)cc1)c1ccccn1 (stereo not given)	1.11 ± 0.11
C[C@]12CCC(=O)C=C1CC[C@@H]1[C@@H]2C(=O)C[C@@]2(C)[C@H]1CC[C@]2(O)C(=O)CO	0.914 ± 0.093
CC(C)(S)[C@@H](N)C(=O)O	1.09 ± 0.014
CO/N=C(\C(=O)N[C@@H]1C(=O)N2C(C(=O)OCOC(=O)C(C)(C)C)=C(/C=C\c3scnc3C)CS[C@H]12)c1csc(N)n1	0.809 ± 0.029
Nc1ccc(S(=O)(=O)Nc2ccccn2)cc1	1.12 ± 0.028
CCOC(=O)C1=C(C)NC(C)=C(C(=O)OC)C1c1cccc([N+](=O)[O-])c1 (stereo not given)	1.06 ± 0.035
O=C1O[C@H]([C@@H](O)CO)C(O)=C1O	0.87 ± 0.069
CC1(C)CC[C@]2(C(=O)O)CC[C@]3(C)C(=CC[C@@H]4[C@@]5(C)CC[C@H](O)C(C)(C)[C@@H]5[C@H](O)C[C@]43C)[C@@H]2C1	0.952 ± 0.018
CC(=O)CC(c1ccccc1)c1c(O)c2ccccc2oc1=O (stereo not given)	0.935 ± 0.062
C=CCCCCCCCCC(=O)[O-].C=CCCCCCCCCC(=O)[O-].[Zn+2]	0.94 ± 0.24
